# The supplement of paper PMC5662767
# Structures can show the parent of a compound that is named as a salt.
# Test system: Drosophila S2 cl14 SmoIP sensor cells
# Assay: normalized SmoIP GFP fluorescence (untreated unstimulated = 0%, untreated Hh-stimulated = 100%); higher = more Smo activation sensor fluorescence
# Details: compound concentration: 2 uM, 24 h
# [1] = stimulation: mock conditioned medium (-Hh)
# [2] = stimulation: Hh conditioned medium (+Hh)
# 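Note: flow cytometry read-out as median GFP intensity of gated cells, compounds added 30 min before Hh-conditioned or mock medium, mock-treated cells serving as unstimulated baseline.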
SMILES,normalized SmoIP GFP fluorescence [1],normalized SmoIP GFP fluorescence [2]
O=C(Nc1ccc(OC(F)(F)F)cc1)c1sccc1NCc1ccnc2ccccc12,9.86%,–
C=C(C)[C@@H]1CC[C@]2(C(=O)O)CC[C@]3(C)[C@H](CC[C@@H]4[C@@]5(C)CC[C@H](O)C(C)(C)[C@@H]5CC[C@]43C)[C@@H]12 [betulinic-acid],-2.93%,97%
Cc1ccc(NC(=O)C2(c3ccc4c(c3)OC(F)(F)O4)CC2)nc1-c1cccc(C(=O)O)c1,–,80%
CCN(CC)CCCC(C)Nc1nc(C)cc(Nc2ccc3nc(C)cc(N)c3c2)n1 (stereo unspecified),-4.53%,112%
CCCNC(=O)Nc1ccc(Oc2ncnc3cc(OC)c(OC)cc23)cc1Cl,-6.51%,105%
Oc1nc(-c2ccc(C(F)(F)F)cc2)nc2c1CSCC2,5.66%,–
Nc1ccc(C(=O)Nc2cccc(-c3nc(N4CCOCC4)c4oc5ncccc5c4n3)c2)cn1,5.45%,–
CCOc1ccn(-c2ccc(F)cc2)c(=O)c1C(=O)Nc1ccc(Oc2ccnc(N)c2Cl)c(F)c1,-5.22%,–
O=c1c(-c2ccc(O)cc2)coc2cc(O)cc(O)c12 [Genistein],-0.804%,–
C[C@]12CCC3=C4CCC(=O)C=C4CC[C@H]3[C@@H]1CC[C@@]2(O)CC#N [Dienogest],10.2%,–
Cc1nc(C(=O)NCC(=O)O)c(O)c2ccc(Oc3ccccc3)cc12,11%,–
COc1ccccc1N1CCN(CC(O)COc2cccc3ccccc23)CC1 (stereo unspecified) [Naftopidil-Dihydrochloride],-1.88%,–
CCOC(=O)N1CCC(=C2c3ccc(Cl)cc3CCc3cccnc32)CC1 [Loratadine],11%,–
Cc1nc(N)sc1-c1ccnc(Nc2ccc(N3CCOCC3)cc2)n1,94.3%,–
COc1cc(Nc2nc3ccccc3nc2NS(=O)(=O)c2ccc(NC(=O)c3ccc(C)c(OC)c3)cc2)cc(OC)c1,5.66%,–
O=C1NC(=O)/C(=C/c2cccc(C(F)(F)F)c2)S1,-9.04%,107%
C#CCC(Cc1cnc2nc(N)nc(N)c2n1)c1ccc(C(=O)N[C@@H](CCC(=O)O)C(=O)O)cc1 (stereo partly specified) [Pralatrexate(Folotyn)],13.3%,–
O=c1cc(-c2cccc3c2Sc2ccccc2S3)oc(N2CCOCC2)c1,2.43%,–

SMILES,normalized SmoIP GFP fluorescence [1],normalized SmoIP GFP fluorescence [2]
NC(=O)Nc1cc(-c2cccc(F)c2)sc1C(=O)N[C@H]1CCCNC1,45%,–
CC1=C(C(=O)Nc2cc3cn[nH]c3cc2F)C(c2ccc(C(F)(F)F)cc2)CC(=O)N1 (stereo unspecified),-1.88%,–
Nc1c(Br)cc(Br)cc1CN[C@H]1CC[C@H](O)CC1 [ambroxol-hcl],-2.82%,106%
OC(CCN1CCCCC1)(c1ccccc1)C1CC2C=CC1C2 (stereo unspecified) [Biperiden-hydrochloride],2.64%,–
COc1ccccc1OCC(O)CN1CCN(CC(=O)Nc2c(C)cccc2C)CC1 (stereo unspecified) [Ranolazine-dihydrochloride],2.97%,–
COc1cc2nccc(Oc3ccc(NC(=O)C4(C(=O)Nc5ccc(F)cc5)CC4)cc3)c2cc1OC,3.51%,–
COc1cc2/c(=N/c3ccc(Br)cc3F)nc[nH]c2cc1OCC1CCN(C)CC1 [Vandetanib],60.9%,–
COc1ccc2[nH]c([S+]([O-])Cc3ncc(C)c(OC)c3C)nc2c1 (stereo unspecified) [Omeprazole],–,97%
CN1CCC(NC(=O)c2cc(-c3c(O)cc(O)cc3Oc3ccc([N+](=O)[O-])cc3)on2)CC1,4.56%,129%
CCN(c1cc(-c2ccc(CN3CCOCC3)cc2)cc(C(=O)NCc2c(C)cc(C)[nH]c2=O)c1C)C1CCOCC1,-3.39%,106%
COc1cc(Nc2c(C#N)cnc3cc(OCCCN4CCN(C)CC4)c(OC)cc23)c(Cl)cc1Cl [Bosutinib],9.08%,143%
COc1ccc2cccc(CCNC(C)=O)c2c1 [Agomelatine],5.66%,102%
C=CC(=O)Nc1ccc2ncnc(Nc3cccc(Br)c3)c2c1,-0.662%,125%
O=C(O)COCCN1CCN(C(c2ccccc2)c2ccc(Cl)cc2)CC1 (stereo unspecified) [Cetirizine-di-hcl],-7.27%,90.4%
Cn1c(N2CCCCS2(=O)=O)nc(C(=O)NCc2ccc(F)cc2)c(O)c1=O,-2.42%,99.7%
C[C@@H](O[C@H]1OCCN(Cc2n[nH]c(=O)[nH]2)[C@H]1c1ccc(F)cc1)c1cc(C(F)(F)F)cc(C(F)(F)F)c1 [Aprepitant],-5.98%,115%
CN(C)Cc1ccc(-c2nc3cccc4c3n2CCNC4=O)cc1,-14.3%,120%
O=C(N/N=C/c1ccc(O)c(O)c1)c1cc2ccccc2cc1O [dynasore],1.24%,129%
